Results from the supplement of paper PMC4166925.
± gives the standard deviation of the averaged measurements. Over roughly 33,000 sequences, “E-score (dimensionless, -0.5 to 0.5)” has its median near -0.049; the highest 2% begin near 0.37. The sample holds the highest values, similar sequences and a random draw of the others, so the mix is not that of the screen.

What follows are sequences tested on T1, PmTbr T-box DNA-binding domain (GST fusion) (assay: PBM E-score of 8-mer (E-score (dimensionless, -0.5 to 0.5)); Tbr is Tbrain of the sea star Patiria miniata (Pm) or the sea urchin Strongylocentrotus purpuratus (Sp); higher = stronger binding preference). Details: the construct has about 5 more residues each side.
T1 sequence: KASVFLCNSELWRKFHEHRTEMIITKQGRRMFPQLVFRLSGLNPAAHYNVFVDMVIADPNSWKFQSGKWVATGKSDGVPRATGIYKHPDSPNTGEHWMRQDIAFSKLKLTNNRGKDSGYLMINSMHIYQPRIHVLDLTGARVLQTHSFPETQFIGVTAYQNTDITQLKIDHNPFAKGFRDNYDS
Summary of the method: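 Primer extension turned Universal Agilent oligonucleotide arrays double-stranded. They were incubated with 200 nM protein in PBS (pH 7.5); the protein was a GST-fused Tbr T-box DNA-binding domain expressed in BL21 E. coli at 20 °C and purified on glutathione. Every ungapped 8-mer was scored from the scanned, quantified probe intensities, and the Universal PBM Analysis Suite gave each an enrichment E-score averaged over duplicate arrays.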

Sequence | PBM E-score of 8-mer
CCAAGTGA | 0.146 ± 0.01
TGATACAA | 0.126 ± 0.037
GGCATTAA | -0.146 ± 0.0047
AATGCGCA | -0.0568 ± 0.095
AACCTCCA | -0.158 ± 0.028
CGTTGACA | 0.405 ± 0.0049
ACACGTTC | 0.337 ± 0.013
CGGTGATA | 0.187 ± 0.0068
ATTGTGAG | 0.2213 ± 0.00029
CGTGTCCC | -0.0561 ± 0.065
AAGTGATA | 0.37 ± 0.025
AACACCTT | 0.4857 ± 0.0013
CGCCTGAG | 0.0681 ± 0.047
AAGCGAAA | -0.083 ± 0.07
CGCAGGCC | -0.171 ± 0.036
CGATGTCA | 0.0984 ± 0.03
CTACCAGA | -0.1381 ± 0.0011
ATGGTGGC | 0.271 ± 0.056
ACACGTAG | 0.206 ± 0.0044

Sequence | PBM E-score of 8-mer
CGCTAACC | 0.256 ± 0.017
ATCGACAG | 0.236 ± 0.032
ACGAGGTA | -0.046 ± 0.031
AAATGGGC | 0.0759 ± 0.0097
AGTGCGAT | 0.427 ± 0.0052
AATGTTAT | -0.00229 ± 0.038
CCCACCAC | -0.0276 ± 0.048
AATGCAGG | -0.116 ± 0.0066
CGGCAATA | -0.0175 ± 0.065
GACCTGCA | 0.0626 ± 0.036
ACCACCCC | 0.191 ± 0.072
ACGCAATC | -0.12 ± 0.013
ACACTTCG | 0.427 ± 0.0093
GGTGCTAA | 0.4753 ± 0.00081
CAACACCA | 0.392 ± 0.015
GTGTGCTA | 0.3066 ± 0.0011
GGGTTCGA | -0.0834 ± 0.013
CTTCGCGC | 0.3742 ± 0.0014
ACGTGTGG | 0.362 ± 0.017

Sequence | PBM E-score of 8-mer
CGCTGTTA | 0.0368 ± 0.0067
ACGCGTGC | 0.14 ± 0.034
CCACGCTA | -0.0567 ± 0.028
GGGTGTTA | 0.4737 ± 0.00077
ATCGTCAA | 0.0469 ± 0.0067
GCTACGAC | 0.00882 ± 0.05
GATACAGC | -0.197 ± 0.018
CGATGTGA | 0.228 ± 0.018
ACTCACAT | -0.0309 ± 0.043
CCGGCTGC | -0.125 ± 0.1
CTGTCATC | 0.141 ± 0.036
CACCTCGG | 0.426 ± 0.015
CACCTGAA | 0.312 ± 0.0079
ATCAGTGG | -0.0659 ± 0.059
AGTGCCAG | 0.2664 ± 0.0016
ATTGGCAG | 0.0761 ± 0.012
AGTCAATG | -0.195 ± 0.041
AAAGGCAC | -0.0325 ± 0.013
AAATTCTT | -0.155 ± 0.029
